Only a selection was taken, and hits are over-represented in it overall.
Rtt109 HAT inh – inhibitors of C. albicans Rtt109/Vps75 HAT, primary screen, biochemical, ThioGlo CoA-SH fluorescence, plate reader; Histone acetyltransferase RTT109 (Candida albicans (strain SC5314 / ATCC MYA-2876)), …; purified Rtt109/Vps75, 4 h; inhibition, % at 34.9 µM; hit rate 0.16% among 330,000; AID 540336, 2011;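 active = inhibition of at least 50% in every replicate; inconclusive = best replicate reaches 50% inhibition but some replicates fall short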
Target sequence (Q5AAJ8 whole entry, looked up): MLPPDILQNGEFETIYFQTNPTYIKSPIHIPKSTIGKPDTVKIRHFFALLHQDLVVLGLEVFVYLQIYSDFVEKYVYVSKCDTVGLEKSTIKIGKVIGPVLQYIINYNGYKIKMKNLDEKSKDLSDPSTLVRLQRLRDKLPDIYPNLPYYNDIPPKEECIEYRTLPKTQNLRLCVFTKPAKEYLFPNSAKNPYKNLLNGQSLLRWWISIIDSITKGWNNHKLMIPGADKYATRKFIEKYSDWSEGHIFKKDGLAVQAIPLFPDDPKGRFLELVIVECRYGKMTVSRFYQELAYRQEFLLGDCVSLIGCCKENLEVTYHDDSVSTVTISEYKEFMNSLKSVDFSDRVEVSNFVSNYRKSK
Glyco luc inh – increase of ERlucT glycosylation luciferase signal, primary screen, N-linked glycosylation inhibitor project, D54 ERlucT cells, luminescence, set 2 | hit rate 0.23% among 360,000 | AID 588692, 2011 | reporter increase, % at 12.5 µM | D54 ERlucT glycosylation luciferase reporter, 24 h; percent of 100 nM tunicamycin response;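 active = mean luciferase reporter signal, scaled so untreated is 0 and the glycosylation-blocking control 100, at or above a set limit in every replicate; inconclusive = mean reaches the limit but not every replicate does; inactive = mean below the limit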;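 also: luciferase carries N-glycosylation sites so blocking glycosylation raises the light; 0% = median of neutral control wells and 100% = median of 100 nM tunicamycin wells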
DENV2 CPE rescue – inhibitors of DENV2 cytopathic effect, primary screen, cell-based, plate reader, single concentration; DENV2-infected cells, cytopathic effect rescue; CPE inhibition, % at 9.99 µM; hit rate 1.7% among 350,000; AID 651640, 2012; in the data active = CPE inhibition above about 20%, passing the limit was not always enough; inconclusive = no clear call, values can overlap the other calls; tested in BHK-21 cells;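 also: 0% = median of neutral control wells and 100% = median of positive control wells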
PglD DTNB – C. jejuni PglD acetyltransferase inhibitors, primary screen, biochemical, DTNB colorimetric, single point. UDP-N-acetylbacillosamine N-acetyltransferase PglD (Campylobacter jejuni). purified PglD enzyme, DTNB colorimetric CoA detection. inhibition, % at 12.5 µM. hit rate 0.098% among 360,000. AID 602405, 2012; in the data active = inhibition above about 16%, passing the limit was not always enough; inconclusive = no clear call, values can overlap the other calls
The depositor's hits bear a star; ? = inconclusive; . = not tested or not shown; ! = not active in a repeat.

SMILES	Rtt109 HAT inh	Glyco luc inh	DENV2 CPE rescue	PglD DTNB
CN(C)CC#Cc1ccc([C@H]2[C@@H](CO)N3CCCCN(C(=O)c4ccc5c(c4)OCO5)C[C@H]23)cc1	.	.	22*	5
Cc1cc(-c2nnc3n2N=C(c2ccc(-c4ccccc4)cc2)CS3)n[nH]1	0	37*	.	3
COc1ccccc1NC(=O)N[C@@H]1CC[C@@H](CC(=O)N[C@@H](C)c2ccccc2)O[C@H]1CO	.	.	-8	-4
COc1cc(OC)cc(C(=O)NNC(=O)CCC(=O)c2cc(C)sc2C)c1	-1	2	73*	4
C[C@@H]1CC=C[C@H]2[C@H]1C(=O)N(Cc1ccccc1)[C@H]2c1ccoc1	1	4	-10	5
COc1cc(F)cc(-c2ccc3c(c2)c(-c2cccs2)c(-c2cc(OC)cc(OC)c2)n3C)c1	-2	2	78*	-5
O=C(C[C@@H]1CC[C@H]2[C@@H](COC[C@H](O)CN2C(=O)c2ccccc2F)O1)NCc1ccccc1	.	.	86*	0
C[C@H]1CN([C@@H](C)CO)C(=O)c2cc(NC(=O)Cn3cnnn3)ccc2O[C@@H]1CN(C)Cc1ccc2c(c1)OCO2	.	.	0	2
CC(=O)N1[C@@H]2c3ccc(C4=CCCC4)c(=O)n3C[C@H]1[C@H](CO)[C@H]2C(=O)NC1CCCC1	.	.	-7	.
CN(C)CC(=O)Nc1ccc2c(c1)[C@H]1C[C@H](CC(=O)NCCc3ccccc3)O[C@@H](CO)[C@H]1O2	.	.	1	0
COCC(=O)N1C[C@@H]2[C@H](c3ccccc31)[C@@H](CO)N2Cc1ccccc1Cl	.	.	13	-2
CCCCOc1ccc(C(=O)Nc2cc(C)c(OCC(=O)N3CCOCC3)c(C)c2)cc1	11	-1	.	3
C[C@@H]1CN([C@@H](C)CO)C(=O)c2cc(NC(=O)Cc3cn(C)c4ccccc34)ccc2O[C@@H]1CN(C)Cc1ccc(-c2ccccc2)cc1	.	.	7	.
FC(F)(F)c1ccccc1CN1CCCc2nc(-c3ccc(Br)cc3)ccc21	.	.	42*	.
C[C@H](CO)N1C[C@H](C)[C@@H](CN(C)C(=O)Nc2cccc3ccccc23)OCCCC[C@H](C)Oc2ccc(NC(=O)NC3CCCCC3)cc2C1=O	.	.	113*	4
COc1ccc(/C=C2\SC(=S)N(C(C)C(=O)NC3C=CS(=O)(=O)C3)C2=O)cc1 (stereo not drawn)	34	-2	18	-5
C[C@H]1CN([C@@H](C)CO)S(=O)(=O)c2ccc(C3=CCCC3)cc2O[C@@H]1CN(C)Cc1cccnc1	.	.	30*	-2
COc1ccc(NC(=O)N[C@@H]2CC[C@H](CCn3cc(-c4ccc(F)cc4)nn3)O[C@@H]2CO)cc1	.	.	3	6
CO[C@H]1CN(C)C(=O)c2ccc(NC(=O)Nc3ccccc3F)cc2OC[C@@H](C)N(C)C[C@H]1C	.	.	-9	2
COCC(=O)Nc1ccc2c(c1)[C@@H]1C[C@H](CC(=O)N3CCN(C)CC3)O[C@H](CO)[C@@H]1O2	.	.	?	4
CCNC(=O)C[C@H]1CC[C@H]2[C@@H](COc3ccc(NS(C)(=O)=O)cc3C(=O)N2C)O1	.	.	7	-1
COc1ccc(F)cc1C1=CC(=O)C[C@H](c2ccc3c(c2)OCO3)C1	-11	30*	.	-3
Cc1noc(C)c1NC(=O)N(C)C[C@@H]1Oc2ncc(C#CCN(C)C)cc2C(=O)N([C@H](C)CO)C[C@@H]1C	.	.	-5	1
COc1ccc(NC(=O)N(C)C[C@@H]2OCCCC[C@H](C)Oc3ccc(NS(=O)(=O)c4ccc(Cl)cc4)cc3C(=O)N([C@H](C)CO)C[C@H]2C)cc1	.	.	-4	1
CN(C)C(=O)c1cccc(-c2ccc3c(c2)[C@H]2[C@H](CCN2C(=O)c2cnccn2)[C@H](CO)N3)c1	.	.	?	1
SMILES	Rtt109 HAT inh	Glyco luc inh	DENV2 CPE rescue	PglD DTNB
CCOC(=O)C1CCN(c2c(N3CCN(Cc4ccccc4)CC3)c(=O)c2=O)CC1	5	28*	1	-1
COc1ccc(OC)c(-c2nnc3n2N=C(c2ccc(OC)c(OC4CCCC4)c2)CS3)c1	20	30*	-8	5
COc1ccc(CN(C)C[C@H]2OCCCC[C@H](C)Oc3ccc(NC(=O)CCC(F)(F)F)cc3C(=O)N([C@H](C)CO)C[C@@H]2C)cc1	.	.	29*	0
NC1(C(=O)O)CSSC1	0	73*	?	.
CCOC(=O)c1cc2sccc2n1CC(=O)N1c2ccccc2CC1C (stereo not drawn)	-7	377*	.	.
CC=Cc1ccc2n(c1=O)C[C@@H]1[C@@H](CO)[C@H](C(=O)NCC(F)(F)F)[C@H]2N1C(=O)C1CC1 (mixture of isomers)	.	.	?	16
C[C@@H]1CN([C@@H](C)CO)C(=O)c2cc(NS(=O)(=O)c3ccc(Cl)cc3)ccc2O[C@@H](C)CCCCO[C@H]1CN(C)S(=O)(=O)c1ccc(Cl)cc1	.	.	-17	-3
O=C(OCn1ncc(Cl)c(Cl)c1=O)c1ccc(C(F)(F)F)cc1	1	31*	.	6
CCOC(=O)[C@]12CCC=C1N(CCC1=CCCCC1)C(=O)[C@H](CC(=O)NCc1ccccc1)C2	.	.	-9	.
COc1ccc(C2=Nn3c(nnc3-c3ccccc3OC)SC2)cc1OCC1CC1	10	15	25*	3
COc1ccc2c3c(n(C)c2c1)[C@@H](CO)N(C(=O)Cc1ccccc1)CC31CCN(C)CC1	.	.	-8	.
N#C[C@@H]1[C@@H](c2ccc(C#CC3CCCCC3)cc2)[C@H](CO)N1C(=O)Cc1ccccn1	.	.	67*	0
C[C@@H]1CCCCO[C@H](CN(C)C(=O)Nc2ccc(F)cc2)[C@H](C)CN([C@H](C)CO)C(=O)c2cc(NS(=O)(=O)c3cccs3)ccc2O1	.	.	68*	8
Cc1noc(C)c1NC(=O)N(C)C[C@H]1Oc2ncc(C#CC(C)C)cc2C(=O)N([C@@H](C)CO)C[C@H]1C	.	.	53*	2
C[C@@]12C(=O)Nc3ccc(Br)cc3C(=O)N1[C@H]1c3ccccc3OC[C@@H]1[C@@H]2c1ccccc1	-2	27*	.	-1
C[C@@H]1CN([C@@H](C)CO)S(=O)(=O)c2ccc(C#CC3CC3)cc2O[C@@H]1CN(C)CC1CC1	.	.	12	-1

Assay outcomes as filed in PubChem.
